For some assays here: Results with a measured potency or affinity are listed apart. Active and inactive are the calls of the source.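 How the source made its calls, unless noted: active means membrane potential signal rise above negative control mean plus 3 SD in both duplicates, also active in the earlier TRPC4 screen; inactive means the rest.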
Columns and labels:
[1] = test system: TRPC4 beta (transient receptor potential cation channel C4), mouse; test: activators of mouse TRPC4 channel, confirmation, cell-based, Fluo4 calcium, HEK293 TRPC4beta/mu-opioid, duplicates, 10 µM (AID 2426;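 active means fluorescence ratio normalized to control raised more than 50% in primary screen plus both repeat runs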;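 on activation: percent rise of integrated ratio over buffer wells lacking compound which define 0%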); settings: Fluo4 calcium fluorescence, at 10 µM; stronger effect = higher value
[2] = test system: transient receptor potential cation channel C4 beta (TRPC4), mouse; test: activators of mouse TRPC4 channel, confirmation, cell-based, second round, Fluo4, HEK293 TRPC4beta/mu-opioid, 1 µM (AID 2461;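 active means primary screen active and over 50% activation in each of two duplicate runs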;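 on activation: 0% = wells without test compound as baseline of integrated fluorescence ratio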); settings: Fluo4 calcium fluorescence, at 1 µM; stronger effect = higher value
[3] = test system: TRPC4 (transient receptor potential cation channel C4 beta), mouse; test: positive allosteric modulators of mouse TRPC4, confirmation, cell-based, second round, Fluo-4, HEK293 TRPC4beta/mu-opioid, 1 µM (AID 2554;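 active means primary screen hit whose fluorescence ratio, in both repeats, exceeds the weak agonist control mean by 3 SD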); settings: DAMGO EC20, Fluo-4 calcium flux, at 1 µM; stronger effect = higher value
[4] = test system: TRPC4 beta (transient receptor potential cation channel C4), mouse; test: positive allosteric modulators of mouse TRPC4, confirmation, cell-based, Fluo-4, HEK293 TRPC4beta/mu-opioid (AID 2555;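 active means primary screen hit whose calcium fluorescence ratio, in both repeats, exceeds the weak agonist control mean by 3 SD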); settings: DAMGO EC20, Fluo-4 calcium flux, at 10 µM; stronger effect = higher value
[5] = molecular target: Short transient receptor potential channel 4 (Mus musculus) (UniProt Q9QUQ5); test: inhibitors of mouse TRPC4 channel, confirmation, cell-based, Fluo4, HEK293 TRPC4beta/mu-opioid (AID 2636;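 active means calcium signal cut by more than 3 SD below the full-agonist control yet still positive, in both repeats and the earlier primary screen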); settings: DAMGO, Fluo4 calcium flux, at 10 µM; stronger effect = higher value
Sequence of Short transient receptor potential channel 4 (Mus musculus) (Q9QUQ5 whole entry, looked up): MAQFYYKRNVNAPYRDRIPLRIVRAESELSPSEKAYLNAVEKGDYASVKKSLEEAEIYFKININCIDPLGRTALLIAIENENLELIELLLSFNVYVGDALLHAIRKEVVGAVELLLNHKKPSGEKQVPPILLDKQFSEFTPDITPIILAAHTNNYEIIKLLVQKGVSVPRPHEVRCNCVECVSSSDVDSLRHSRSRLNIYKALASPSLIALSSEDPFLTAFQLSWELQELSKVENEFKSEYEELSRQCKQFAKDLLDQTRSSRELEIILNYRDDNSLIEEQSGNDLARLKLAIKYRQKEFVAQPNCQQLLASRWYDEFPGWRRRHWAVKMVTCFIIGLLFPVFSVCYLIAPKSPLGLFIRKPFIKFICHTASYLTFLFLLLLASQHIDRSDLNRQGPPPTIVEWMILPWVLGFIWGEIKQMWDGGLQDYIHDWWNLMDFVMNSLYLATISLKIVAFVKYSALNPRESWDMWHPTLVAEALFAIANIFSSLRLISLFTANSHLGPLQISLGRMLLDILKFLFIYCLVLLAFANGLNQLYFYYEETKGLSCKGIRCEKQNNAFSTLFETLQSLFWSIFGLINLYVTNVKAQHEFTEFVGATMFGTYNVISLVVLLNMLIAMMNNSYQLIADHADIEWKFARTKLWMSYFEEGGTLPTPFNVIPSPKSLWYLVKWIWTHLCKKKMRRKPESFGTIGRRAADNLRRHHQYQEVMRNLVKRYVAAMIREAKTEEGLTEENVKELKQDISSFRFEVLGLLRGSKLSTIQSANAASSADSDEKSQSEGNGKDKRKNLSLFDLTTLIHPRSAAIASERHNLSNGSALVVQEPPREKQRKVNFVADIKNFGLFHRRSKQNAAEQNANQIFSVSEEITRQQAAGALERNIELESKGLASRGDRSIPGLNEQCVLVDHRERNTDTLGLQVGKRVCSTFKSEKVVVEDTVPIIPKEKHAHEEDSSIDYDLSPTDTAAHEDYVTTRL

[6] = molecular target: Short transient receptor potential channel 4 (Mus musculus) (UniProt Q9QUQ5); test: inhibitors of mouse TRPC4 channel, confirmation, cell-based, second round, Fluo4, HEK293 TRPC4beta/mu-opioid, 1 µM (AID 2637;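 active means calcium signal ratio cut to more than 3 SD under the fully stimulated control mean yet still positive, in both repeats and the primary screen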); settings: Fluo4 calcium flux, DAMGO, at 1 µM; stronger effect = higher value
[7] = molecular target: Short transient receptor potential channel 4 (Mus musculus) (UniProt Q9QUQ5); test: TRPC4 positive allosteric modulators, dose response, cell-based, HEK293 TRPC4/mu-opioid, Fluo-4 calcium, EC20 DAMGO (AID 434941;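 active means earlier screen potentiator hit that boosts the TRPC4 ion channel at some dose, with a dose response; inactive means no potentiation, no dose response, or not a prior hit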;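 further: calcium entry triggered by an EC20 dose of DAMGO at the co-expressed mu-opioid receptor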)
[8] = molecular target: Short transient receptor potential channel 4 (Mus musculus) (UniProt Q9QUQ5); test: mouse TRPC4 channel inhibitors, dose response, cell-based, HEK293 TRPC4/mu-opioid, Fluo-4 calcium (AID 434942;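 active means primary screen inhibitor hit that blocks the TRPC4 channel at some tested dose, yielding a dose curve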)
[9] = molecular target: Short transient receptor potential channel 6 (Mus musculus) (UniProt Q61143); test: inhibition of mouse TRPC6 channel, confirmation, selectivity assay for TRPC4 inhibitor project, cell-based, HEK293, membrane potential dye, duplicate (AID 434948;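 active means active in primary screen and both duplicates, each dropping signal beyond three positive-control SD with fluorescence still positive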); settings: HEK293 TRPC6, membrane potential dye fluorescence, at 10 µM, stimulated with maximal-effect acetylcholine; stronger effect = higher value
Sequence of Short transient receptor potential channel 6 (Mus musculus) (Q61143 whole entry, looked up): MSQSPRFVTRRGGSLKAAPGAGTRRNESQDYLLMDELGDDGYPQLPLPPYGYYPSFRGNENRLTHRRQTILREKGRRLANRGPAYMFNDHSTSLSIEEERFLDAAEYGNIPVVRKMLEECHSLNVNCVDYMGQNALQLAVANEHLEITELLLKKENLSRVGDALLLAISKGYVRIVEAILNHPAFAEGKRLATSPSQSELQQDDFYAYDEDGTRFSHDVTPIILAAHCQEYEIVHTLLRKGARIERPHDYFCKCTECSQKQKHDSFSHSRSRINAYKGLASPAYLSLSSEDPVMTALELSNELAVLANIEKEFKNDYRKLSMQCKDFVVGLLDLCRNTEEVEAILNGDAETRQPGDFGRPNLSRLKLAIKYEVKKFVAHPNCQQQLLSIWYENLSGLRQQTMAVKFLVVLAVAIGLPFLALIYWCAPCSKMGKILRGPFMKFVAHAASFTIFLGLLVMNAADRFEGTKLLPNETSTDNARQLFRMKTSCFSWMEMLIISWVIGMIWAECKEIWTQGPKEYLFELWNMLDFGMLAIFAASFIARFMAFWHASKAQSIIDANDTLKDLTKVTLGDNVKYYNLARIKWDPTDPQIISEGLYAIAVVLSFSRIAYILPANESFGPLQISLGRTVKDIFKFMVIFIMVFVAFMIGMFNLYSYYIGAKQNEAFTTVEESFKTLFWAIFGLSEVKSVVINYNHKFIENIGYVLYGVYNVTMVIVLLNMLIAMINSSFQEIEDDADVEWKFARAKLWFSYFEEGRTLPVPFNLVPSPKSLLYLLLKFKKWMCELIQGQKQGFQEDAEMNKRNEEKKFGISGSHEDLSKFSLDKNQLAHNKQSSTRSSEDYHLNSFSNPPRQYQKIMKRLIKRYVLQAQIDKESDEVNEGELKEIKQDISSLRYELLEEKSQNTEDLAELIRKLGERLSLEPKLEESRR

[10] = molecular target: Short transient receptor potential channel 6 (Mus musculus) (UniProt Q61143); test: activation of mouse TRPC6 channel, confirmation, selectivity assay for TRPC4 activator project, cell-based, HEK293, membrane potential dye, duplicate (AID 434950); settings: HEK293 TRPC6, membrane potential fluorescence, at 10 µM; stronger effect = higher value;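 on activation: 0% = buffer only wells and 100% = acetylcholine maximal-effect wells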
[11] = molecular target: Short transient receptor potential channel 6 (Mus musculus) (UniProt Q61143); test: TRPC6 potentiation by TRPC4 potentiator hits, confirmation, selectivity assay for TRPC4 potentiator project, HEK293 cells, membrane potential dye, duplicate (AID 434952;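 active means compound raising the membrane signal above positive-control mean plus 3 SD in both repeats, and a primary screen hit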); settings: HEK293 TRPC6, membrane potential dye fluorescence, at 10 µM, maximal acetylcholine added after compound; stronger effect = higher value
[12] = molecular target: Short transient receptor potential channel 4 (Mus musculus) (UniProt Q9QUQ5); test: calcium flux activators in TRPC4/5HT1a cells, counter-screen for TRPC4 activator project, cell-based, second counter screen, HEK293 TRPC4/5HT1a, Fluo-4 (AID 434977;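 active means calcium signal rise above buffer-control mean plus 5 SD in both duplicates, and also a hit in the primary screen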;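 on activation: plate controls were assay buffer for no effect and maximal serotonin response for full effect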); settings: Fluo-4 calcium flux, at 10 µM; stronger effect = higher value
[13] = calcium flux inhibitors in TRPC4/5HT1a cells, confirmation, counter-screen for TRPC4 inhibitor project, cell-based, second counter screen, HEK293 TRPC4/5HT1a, Fluo-4 (AID 434978;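 active means primary screen active whose calcium signal fell more than 3 SD beyond the full-serotonin control mean in both duplicate plates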;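 further: serotonin given first at submaximal then at maximal dose after compound preincubation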); settings: Fluo-4 calcium flux, at 10 µM, serotonin added to trigger calcium flux; stronger effect = higher value
[14] = test system: TRPC4 (mouse), co-expressed with 5HT1a in HEK293; test: calcium flux potentiators in TRPC4/5HT1a cells, confirmation, counter-screen for TRPC4 potentiator project, cell-based, second counter screen, HEK293 TRPC4/5HT1a, Fluo-4 (AID 434979;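 active means signal rise over 3 SD above mean of control wells given weak agonist, in both repeats and first screen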); settings: Fluo-4 calcium flux, at 10 µM, serotonin added at its EC20 dose; stronger effect = higher value
[15] = calcium flux activation in mu-opioid HEK293 cells, confirmation, counter-screen for TRPC4 activator project, cell-based, HEK293 mu-opioid receptor line (AID 449723;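 active means hit in primary screen, with calcium signal over 5 SD above buffer well mean in both duplicates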;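 further: counter screen cells carry the mu-opioid receptor alone and lack TRPC4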); settings: Fluo-4 calcium fluorescence, at 10 µM; stronger effect = higher value
[16] = calcium flux enhancement in mu-opioid HEK293 cells, confirmation, counter-screen for TRPC4 allosteric potentiator project, cell-based, HEK293 mu-opioid receptor line (AID 449724;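 active means calcium signal rise more than 3 SD above the low-dose agonist control mean, in both duplicate plates and the primary screen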); settings: Fluo-4 calcium flux, at 10 µM, compound added before EC20 DAMGO stimulus; stronger effect = higher value
[17] = thallium flux activation in parental CHO cells, counter-screen for KCNQ1 potentiator project (AID 493006;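 active means duplicate-averaged activation above buffer control mean plus 5 SD of those controls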;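 on activation: fluorescence ratio of max minus min over baseline after K+ and Tl+ depolarization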); settings: parental CHO-K1 cells, FluxOR thallium flux, at 10 µM; stronger effect = higher value
[18] = molecular target: Potassium voltage-gated channel subfamily KQT member 1 (Homo sapiens) (UniProt P51787); test: KCNQ1 potassium channel potentiators, confirmation, FluxOR thallium flux, CHO cells, duplicates (AID 493007;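 active means potentiation averaged over duplicate wells exceeding buffer-only control mean by more than 3 SD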;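 on outcome: cells depolarized by a potassium plus thallium sulfate stimulus after compound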;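 on potentiation: 0% = buffer-only wells and 100% = R-L3 activator control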); settings: KCNQ1 cell line, FluxOR thallium flux fluorescence, at 10 µM; stronger effect = higher value, % of reference activator effect, buffer zero
Sequence of Potassium voltage-gated channel subfamily KQT member 1 (Homo sapiens) (P51787 whole entry, looked up): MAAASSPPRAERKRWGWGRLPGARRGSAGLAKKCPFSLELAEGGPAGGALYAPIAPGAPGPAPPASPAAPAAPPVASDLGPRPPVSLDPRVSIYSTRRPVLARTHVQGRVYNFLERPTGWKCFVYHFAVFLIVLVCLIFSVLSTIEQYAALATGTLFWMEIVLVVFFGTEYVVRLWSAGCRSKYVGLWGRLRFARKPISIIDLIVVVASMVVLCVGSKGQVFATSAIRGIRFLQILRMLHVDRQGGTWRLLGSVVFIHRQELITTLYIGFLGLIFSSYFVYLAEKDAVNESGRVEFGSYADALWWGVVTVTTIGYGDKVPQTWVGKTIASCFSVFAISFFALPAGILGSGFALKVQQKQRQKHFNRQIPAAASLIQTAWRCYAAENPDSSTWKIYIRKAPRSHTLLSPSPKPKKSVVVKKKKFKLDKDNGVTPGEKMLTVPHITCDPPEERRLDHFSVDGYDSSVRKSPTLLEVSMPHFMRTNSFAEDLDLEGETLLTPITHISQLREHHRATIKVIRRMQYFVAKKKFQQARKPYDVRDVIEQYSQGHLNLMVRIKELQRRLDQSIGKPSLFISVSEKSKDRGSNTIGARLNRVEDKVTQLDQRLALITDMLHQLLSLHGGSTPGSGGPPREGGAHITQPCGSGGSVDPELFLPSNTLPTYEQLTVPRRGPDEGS

[19] = molecular target: Potassium voltage-gated channel subfamily KQT member 2 (Rattus norvegicus) (UniProt O88943); test: rat KCNQ2 channel potentiation, selectivity assay for KCNQ1 potentiator project, KCNQ2-CHO-K1 cells (AID 493009;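 active means mean duplicate potentiation above the buffer control mean plus 5 SD of buffer wells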;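 further: assay conditions were tuned for KCNQ1 rather than KCNQ2 modulators; signal is max minus min fluorescence divided by baseline after thallium stimulus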); settings: FluxOR thallium flux fluorescence, at 10 µM; stronger effect = higher value, scaled: buffer 0, activator control 100
Sequence of Potassium voltage-gated channel subfamily KQT member 2 (Rattus norvegicus) (O88943 whole entry, looked up): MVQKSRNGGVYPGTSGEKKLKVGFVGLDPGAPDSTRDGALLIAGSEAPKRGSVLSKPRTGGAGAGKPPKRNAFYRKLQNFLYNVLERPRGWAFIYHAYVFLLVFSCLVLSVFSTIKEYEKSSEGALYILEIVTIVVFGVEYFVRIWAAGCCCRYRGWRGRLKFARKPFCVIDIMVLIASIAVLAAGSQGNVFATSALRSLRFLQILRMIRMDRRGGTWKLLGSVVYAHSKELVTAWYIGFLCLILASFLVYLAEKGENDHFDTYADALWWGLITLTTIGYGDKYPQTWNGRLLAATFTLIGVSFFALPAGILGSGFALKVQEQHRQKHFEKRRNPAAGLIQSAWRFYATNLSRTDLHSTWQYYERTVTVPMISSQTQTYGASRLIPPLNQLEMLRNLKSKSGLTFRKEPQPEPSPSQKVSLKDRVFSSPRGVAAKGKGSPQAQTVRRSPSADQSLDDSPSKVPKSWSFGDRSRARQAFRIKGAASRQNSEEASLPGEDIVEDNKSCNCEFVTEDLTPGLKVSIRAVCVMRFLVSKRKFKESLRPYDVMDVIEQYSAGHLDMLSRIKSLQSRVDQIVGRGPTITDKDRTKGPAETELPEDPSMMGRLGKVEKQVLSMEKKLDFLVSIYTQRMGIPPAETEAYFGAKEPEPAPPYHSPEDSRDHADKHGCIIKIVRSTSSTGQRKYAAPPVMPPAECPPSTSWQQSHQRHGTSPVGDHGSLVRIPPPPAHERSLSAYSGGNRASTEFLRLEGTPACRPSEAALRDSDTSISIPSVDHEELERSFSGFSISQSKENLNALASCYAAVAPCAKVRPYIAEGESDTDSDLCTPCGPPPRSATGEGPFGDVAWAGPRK

[20] = molecular target: Potassium voltage-gated channel subfamily KQT member 1 (Homo sapiens) (UniProt P51787); test: KCNQ1 channel current potentiators, confirmation, orthogonal assay for KCNQ1 potentiator project, IonWorks patch clamp, KCNQ1-CHO cells (AID 493184;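 active means current rise at least 3 SD above the untreated control mean in each of two repeat wells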;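 on current potentiation: percent change of the same well's current before compound addition so 0% = no change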); settings: automated patch clamp current, at 10 µM; stronger effect = higher value

Cc1cc(NC(=O)c2cnn3cccnc23)nn1CC(=O)Nc1cccnc1
inactive: outcome [1] | outcome [2] | outcome [5] | outcome [6] | outcome [7] | outcome [8] | outcome [9] | outcome [10] | outcome [11] | outcome [12] | outcome [13] | outcome [15] | outcome [16]
active: potentiation [3] 22% | potentiation [4] 109% | potentiation [14] 72.1%

COc1ccc(C(CNC(=O)CN2C(=O)NC3(CCCC3)C2=O)N(C)C)cc1 (configuration not stated)
inactive: outcome [2] | outcome [3] | outcome [4] | outcome [5] | outcome [6] | outcome [7] | outcome [8] | outcome [9] | outcome [10] | outcome [11] | outcome [12] | outcome [13] | outcome [14] | outcome [15] | outcome [16]
active: activation [1] 121%

CCCC(=O)NC(C)C(c1cccs1)N1CCN(c2ccccc2)CC1 (configuration not stated)
inactive: outcome [1] | outcome [2] | outcome [3] | outcome [4] | outcome [5] | outcome [6] | outcome [7] | outcome [8] | outcome [9] | outcome [11] | outcome [12] | outcome [13] | outcome [14] | outcome [15] | outcome [16]
active: activation [10] 38.5%

CCN1CCN(c2ccc(S(=O)(=O)N3CCCCC3)cc2NC(=O)COc2ccccc2)CC1
inactive: outcome [2] | outcome [3] | outcome [4] | outcome [5] | outcome [6] | outcome [7] | outcome [8] | outcome [9] | outcome [10] | outcome [11] | outcome [13] | outcome [14] | outcome [15] | outcome [16]
active: activation [1] 157% | activation [12] 16.8%

CCOC(=O)C1=NN(C(=O)c2ccc(C)cc2)C(O)(c2ccc(Cl)cc2)C1 (configuration not stated)
inactive: outcome [2] | outcome [3] | outcome [4] | outcome [5] | outcome [6] | outcome [7] | outcome [8] | outcome [9] | outcome [11] | outcome [13] | outcome [14] | outcome [16] | outcome [20]
active: activation [1] 98% | activation [10] 217% | activation [12] 66.4% | activation [15] 37.9% | activation [17] 630% | potentiation [18] 336% | potentiation [19] 655%

Cc1cccc(C(=O)NC(=S)NNC(=O)c2cccs2)c1
inactive: outcome [2] | outcome [3] | outcome [4] | outcome [5] | outcome [6] | outcome [7] | outcome [8] | outcome [9] | outcome [11] | outcome [13] | outcome [14] | outcome [16]
active: activation [1] 226% | activation [10] 34.5% | activation [12] 125% | activation [15] 67.1% | activation [17] 142% | potentiation [18] 75% | potentiation [19] 210% | current potentiation [20] 22.2%

CCN1CCN(c2ccc(S(=O)(=O)N3CCOCC3)cc2NC(=O)C(C)Oc2cccc(Cl)c2)CC1 (configuration not stated)
inactive: outcome [2] | outcome [3] | outcome [4] | outcome [5] | outcome [6] | outcome [7] | outcome [8] | outcome [9] | outcome [11] | outcome [13] | outcome [14] | outcome [15] | outcome [16]
active: activation [1] 83% | activation [10] 38% | activation [12] 11.3%

Cc1ccc(C(=O)NNC(=S)NC(=O)c2ccccc2)cc1
active: activation [1] 239% | activation [10] 27% | activation [12] 133% | activation [15] 77.1% | activation [17] 188% | potentiation [18] 156% | potentiation [19] 300%
inactive: outcome [2] | outcome [3] | outcome [4] | outcome [5] | outcome [6] | outcome [7] | outcome [8] | outcome [9] | outcome [11] | outcome [13] | outcome [14] | outcome [16] | outcome [20]

COc1cc(OC)cc(C(=O)N[C@H](C(=O)OCC(=O)NC(C)c2ccccc2)C(C)C)c1 (some centres not stated)
inactive: outcome [2] | outcome [3] | outcome [4] | outcome [5] | outcome [6] | outcome [7] | outcome [8] | outcome [9] | outcome [11] | outcome [13] | outcome [14] | outcome [16] | outcome [17] | outcome [18] | outcome [19] | outcome [20]
active: activation [1] 118% | activation [10] 36% | activation [12] 85.2% | activation [15] 45.3%

Cc1cc(NC(=O)CN2CCc3ccccc3C2)nc2c1c(=O)oc1ccccc12
inactive: outcome [1] | outcome [2] | outcome [3] | outcome [4] | outcome [5] | outcome [6] | outcome [7] | outcome [8] | outcome [9] | outcome [10] | outcome [11] | outcome [12] | outcome [13] | outcome [14] | outcome [15] | outcome [16]

Cc1sc2ncnc(NCC(C)(C)N3CCOCC3)c2c1C
active: activation [1] 178% | activation [2] 109% | activation [12] 62.7%
inactive: outcome [3] | outcome [4] | outcome [5] | outcome [6] | outcome [7] | outcome [8] | outcome [9] | outcome [10] | outcome [11] | outcome [13] | outcome [14] | outcome [15] | outcome [16]

CCCc1ccc(OCC(=O)NNC(=S)NC(=O)c2ccco2)cc1
active: activation [12] 46.5% | activation [17] 164% | potentiation [18] 79.5% | potentiation [19] 216%
inactive: outcome [1] | outcome [2] | outcome [3] | outcome [4] | outcome [5] | outcome [6] | outcome [7] | outcome [8] | outcome [9] | outcome [10] | outcome [11] | outcome [13] | outcome [14] | outcome [15] | outcome [16] | outcome [20]
